According to PubChem BioAssay (NCI):
This is part of a sample that, as a whole, favours compounds with a hit. Of some 79,000 tested, about 15% had one in any assay. Calls of active or inactive are those of the source. No stated cut-off is given here; in the data, active means growth inhibition above about 70%; inactive means the rest.

Legend:
[1] = NCI Yeast Anticancer Drug Screen. Data for the rad52 strain (AID 147);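 further: 0% = growth of vehicle-treated control cultures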; settings: S. cerevisiae rad52 mutant growth inhibition, active compounds read high
Procedure, shortened: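 Vehicle-treated cultures served as the reference for growth inhibition of compound-exposed yeast bearing a DNA repair mutation.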

[2] = NCI Yeast Anticancer Drug Screen. Data for the rad50EPP+ strain (AID 151);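 further: 0% = growth of vehicle-treated control cultures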; settings: S. cerevisiae rad50 mutant strain, active compounds read high
Procedure, shortened: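 In this screen, rad50EPP+ yeast were exposed to compounds. Growth inhibition was scored against vehicle-treated controls.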

[3] = NCI Yeast Anticancer Drug Screen. Data for the mgt1 strain (AID 153); settings: S. cerevisiae mgt1 mutant growth inhibition, active compounds read high
Procedure, shortened: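 mgt1 strain exposed; growth vs vehicle control recorded as inhibition.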

[4] = NCI Yeast Anticancer Drug Screen. Data for the rad50 strain (AID 155);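 further: 0% = growth of vehicle-only cultures of the same strain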; settings: S. cerevisiae rad50 strain growth inhibition, active compounds read high
Procedure, shortened: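 Genetically altered yeast (DNA repair pathway); compound treatment; growth inhibition vs vehicle ctrl.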

[5] = NCI Yeast Anticancer Drug Screen. Data for the mec2-1 strain (AID 157); settings: S. cerevisiae mec2-1 strain, active compounds read high
Procedure, shortened: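 Vehicle-treated cultures served as reference for growth inhibition of compound-exposed mec2-1 yeast.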

[6] = NCI Yeast Anticancer Drug Screen. Data for the rad14 strain (AID 159);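 further: 0% = growth of vehicle-treated control cultures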; settings: S. cerevisiae rad14 strain growth inhibition, active compounds read high
Procedure, shortened: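 Test compounds were applied to a repair-deficient yeast strain. Its growth was then compared with that of cultures given vehicle alone, and inhibition was expressed relative to those controls.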

[7] = NCI Yeast Anticancer Drug Screen. Data for the sgs1 mgt1 strain (AID 161);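 further: 0% = growth of cultures given vehicle only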; settings: S. cerevisiae sgs1 mgt1 strain, active compounds read high
Procedure, shortened: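 Genetically altered yeast, compound exposure, growth inhibition relative to vehicle.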

[8] = NCI Yeast Anticancer Drug Screen. Data for the cln2 rad14 strain (AID 165);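 further: 0% = growth equal to vehicle treated cultures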; settings: S. cerevisiae cln2 rad14 strain, active compounds read high
Procedure, shortened: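 Each compound was tested on cln2 rad14 yeast. Inhibition of growth was calculated against vehicle-exposed controls.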

[9] = NCI Yeast Anticancer Drug Screen. Data for the bub3 strain (AID 167); settings: S. cerevisiae bub3 mutant strain, active compounds read high
Procedure, shortened: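 Yeast carrying a defined mutation is treated with each compound, and growth is compared with that of vehicle-exposed cells to give inhibition.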

[10] = NCI Yeast Anticancer Drug Screen. Data for the wt2 strain (AID 169);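 further: 0% = growth of vehicle-treated yeast cultures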; settings: S. cerevisiae wt2 strain growth inhibition, active compounds read high
Procedure, shortened: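 Inhibition of yeast growth was determined after compound treatment, normalised to controls receiving only vehicle.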

[11] = NCI Yeast Anticancer Drug Screen. Data for the mlh1 strain (AID 171);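 further: 0% = growth of vehicle-treated control cultures of the same strain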; settings: S. cerevisiae mlh1 strain growth inhibition, active compounds read high
Procedure, shortened: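 Vehicle-normalised growth inhibition of a repair- or checkpoint-altered yeast strain following compound treatment.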

[12] = NCI Yeast Anticancer Drug Screen. Data for the sgs1 strain (AID 173);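 further: 0% = growth of vehicle-only control cultures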; settings: S. cerevisiae sgs1 mutant, active compounds read high
Procedure, shortened: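 Screen format: yeast with repair or checkpoint alterations, compound exposure, growth read relative to vehicle.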

[13] = NCI Yeast Anticancer Drug Screen. Data for the mlh1 rad18 strain (AID 175); settings: S. cerevisiae mlh1 rad18 strain growth inhibition, active compounds read high
Procedure, shortened: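 Vehicle-treated cultures served as the reference for growth inhibition in a yeast strain carrying DNA damage repair alterations exposed to each compound.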

[14] = NCI Yeast Anticancer Drug Screen. Data for the rad18 strain (AID 177); settings: S. cerevisiae rad18 mutant growth inhibition, active compounds read high
Procedure, shortened: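 Test articles were incubated with altered yeast defective in DNA damage repair. Results are given as inhibition of growth versus vehicle.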

[15] = NCI Yeast Anticancer Drug Screen. Data for the CLN2oe strain (AID 163);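 further: 0% = growth of vehicle-only control cultures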; settings: S. cerevisiae CLN2oe strain, active compounds read high
Procedure, shortened: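 Inhibition relative to vehicle-treated yeast is reported. Cells: strain with genetic alteration in cell-cycle control, grown with compound.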

[16] = at 5.0 µM (retest, dose inferred, filed as 0.5)
[17] = at 50.0 µM (retest, dose inferred, filed as 5.0)

Measured: growth inhibition

CN(C)c1ccc(C2CC(C)(O)Oc3cc4c(cc32)OCO4)cc1 (stereo unspecified)
active: [1]; at 100.0 µM 70% | [4]; [17] 77% | [7]; [17] 83% | [9]; [17] 79% | [12]; at 100.0 µM 87% | [13]; [17] 93% | [14]; at 11.0 µM 89% | [14]; at 33.0 µM 92% | [14]; at 100.0 µM 95%
inactive: [1]; at 1.2 µM -1% | [1]; at 3.7 µM -1% | [1]; at 11.0 µM 10% | [1]; at 33.0 µM 28% | [2]; at 1.2 µM 2% | [2]; at 3.7 µM 4% | [2]; at 11.0 µM 20% | [2]; at 33.0 µM 36% | [2]; at 100.0 µM 59% | [3]; at 1.2 µM -2% | [3]; at 3.7 µM -3% | [3]; at 11.0 µM 0% | [3]; at 33.0 µM 4% | [3]; at 100.0 µM 48% | [4]; at 1.2 µM -1% | [4]; at 3.7 µM -2% | [4]; [16] 10% | [4]; at 11.0 µM 5% | [4]; at 33.0 µM 12% | [4]; at 50.0 µM 24.6% | [4]; at 100.0 µM 40% | [5]; at 1.2 µM -6% | [5]; at 3.7 µM 0% | [5]; [16] -20% | [5]; at 11.0 µM 2% | [5]; at 33.0 µM 4% | [5]; [17] 12% | [5]; at 50.0 µM 14.3% | [5]; at 100.0 µM 29% | [6]; at 1.2 µM -1% | [6]; at 3.7 µM 1% | [6]; at 11.0 µM 9% | [6]; at 33.0 µM 27% | [6]; at 100.0 µM 58% | [7]; [16] 2% | [7]; at 50.0 µM 34.7% | [8]; [16] 1% | [8]; [17] 37% | [8]; at 50.0 µM 21.3% | [9]; at 1.2 µM -5% | [9]; at 3.7 µM -3% | [9]; [16] 18% | [9]; at 11.0 µM 3% | [9]; at 33.0 µM 10% | [9]; at 50.0 µM 27.9% | [9]; at 100.0 µM 16% | [10]; at 1.2 µM -1% | [10]; at 3.7 µM -2% | [10]; at 11.0 µM -1% | [10]; at 33.0 µM 7% | [10]; at 100.0 µM 46% | [11]; at 1.2 µM -3% | [11]; at 3.7 µM 0% | [11]; at 11.0 µM 2% | [11]; at 33.0 µM 11% | [11]; at 100.0 µM 41% | [12]; at 1.2 µM -1% | [12]; at 3.7 µM 7% | [12]; at 11.0 µM 23% | [12]; at 33.0 µM 55% | [13]; [16] 23% | [13]; at 50.0 µM 43.5% | [14]; at 1.2 µM 24% | [14]; at 3.7 µM 57%

CCN(CC)CCNc1ccc([N+](=O)[O-])c2nc3ccccc3c(N)c12
inactive: [1]; at 1.2 µM 1% | [1]; at 3.7 µM -6% | [1]; at 11.0 µM 10% | [1]; at 33.0 µM 31% | [2]; at 1.2 µM -14% | [2]; at 3.7 µM -4% | [2]; at 11.0 µM 1% | [2]; at 33.0 µM 34% | [4]; at 1.2 µM 10% | [4]; at 3.7 µM 14% | [4]; [16] 2% | [4]; at 11.0 µM 15% | [4]; at 33.0 µM 46% | [5]; at 1.2 µM -13% | [5]; at 3.7 µM -23% | [5]; [16] -5% | [5]; at 11.0 µM -11% | [5]; at 33.0 µM -13% | [5]; [17] -2% | [5]; at 50.0 µM 35.2% | [5]; at 100.0 µM 0% | [6]; at 1.2 µM -8% | [6]; at 3.7 µM -19% | [6]; at 11.0 µM -26% | [6]; at 33.0 µM -34% | [6]; at 100.0 µM -8% | [7]; [16] -4% | [7]; [17] 6% | [15]; at 1.2 µM 5% | [15]; at 3.7 µM -7% | [15]; at 11.0 µM -12% | [15]; at 33.0 µM -6% | [15]; at 100.0 µM 4% | [8]; [16] 7% | [8]; [17] 39% | [8]; at 50.0 µM 36.6% | [9]; at 1.2 µM -15% | [9]; at 3.7 µM -40% | [9]; [16] -9% | [9]; at 11.0 µM -21% | [9]; at 33.0 µM -12% | [9]; [17] 20% | [9]; at 50.0 µM 7.35% | [9]; at 100.0 µM -11% | [10]; at 1.2 µM 1% | [10]; at 3.7 µM -1% | [10]; at 11.0 µM -2% | [10]; at 33.0 µM -3% | [10]; at 100.0 µM 2% | [11]; at 1.2 µM -5% | [11]; at 3.7 µM -7% | [11]; at 11.0 µM -9% | [11]; at 33.0 µM -4% | [11]; at 100.0 µM 8% | [12]; at 1.2 µM -4% | [12]; at 3.7 µM 2% | [12]; at 11.0 µM 6% | [12]; at 33.0 µM -2% | [12]; at 100.0 µM 13% | [13]; [16] -28% | [13]; [17] 15%
active: [1]; at 100.0 µM 81% | [2]; at 100.0 µM 77% | [4]; [17] 71% | [4]; at 50.0 µM 74.3% | [4]; at 100.0 µM 84% | [7]; at 50.0 µM 82.1% | [13]; at 50.0 µM 85.2%
